Experimental findings from PubChem BioAssay (NCI) are described below.

The panel holds about 83,000 compounds, 20% with a hit somewhere; the sample as a whole holds those more often.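 Values shown are percent growth following 48 h exposure of cells in 96-well plates to a single concentration of compound; below 10 was considered active.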 A number with no mark means an inactive call. Activity calls are given as the source filed them.

Some test systems named below: SR leukemia; RPMI-8226 leukemia; OVCAR-8 ovarian; OVCAR-5 ovarian; OVCAR-4 ovarian; SK-OV-3 ovarian; IGROV1 ovarian; OVCAR-3 ovarian; HS 578T breast; NCI/ADR-RES ovarian.
Holding throughout (experiment): NCI-60 one-dose screen, 48 h (100 = growth as untreated, 0 = no growth, -100 = all killed)
Holding throughout (conditions): 10 µM unless noted

With `CCCCCC(=O)Oc1ccc(/C(=C(\C)c2ccccc2)c2ccc(OCCN3CCCCC3)cc2)cc1`, the growth with SR leukemia was 30.5%; in the assay with RPMI-8226 leukemia, 64.8%; in the assay on OVCAR-8 ovarian, 89.2%; in the assay on OVCAR-5 ovarian, 88.3%; with OVCAR-4 ovarian, 82.9%; with SK-OV-3 ovarian, 80.7%. Moreover, the growth in the assay with IGROV1 ovarian was 90.4%; in the assay with OVCAR-3 ovarian, 90.5%; in the assay on HS 578T breast, 75.6%; in the assay on NCI/ADR-RES ovarian, 76.3%.
As for `O=C(Nc1cccc(C(=O)N2CCc3ccc(Cl)cc32)c1)c1ccco1`, the growth with SR leukemia is 20.4%; in the assay with RPMI-8226 leukemia, 34.6%; in the assay with OVCAR-8 ovarian, 51.5%; with OVCAR-5 ovarian, 70.7%; in the assay with OVCAR-4 ovarian it was 70.5%; in the assay on SK-OV-3 ovarian it was 82.6%. The growth in the assay with IGROV1 ovarian is 31.1%; in the assay with OVCAR-3 ovarian, 18.2%; with HS 578T breast, 28.9%; in the assay on NCI/ADR-RES ovarian it was 24.2%.
As to `COc1cc(C=O)ccc1OC1OC(COC(C)=O)C(OC(C)=O)C(OC(C)=O)C1OC(C)=O` (centres undefined), the growth in the assay with SR leukemia was 60.7%; with RPMI-8226 leukemia, 92.1%; with OVCAR-8 ovarian, 102%; in the assay with OVCAR-5 ovarian it was 103%; with OVCAR-4 ovarian it was 103%; with SK-OV-3 ovarian, 103%. Further, the growth with IGROV1 ovarian was 113%; with OVCAR-3 ovarian, 104%; in the assay on HS 578T breast, 104%; with NCI/ADR-RES ovarian it was 103%.
On to `COCc1cnccc1NC1CCCCCC1`, for which the growth with SR leukemia is 101%; with RPMI-8226 leukemia, 104%; in the assay on OVCAR-8 ovarian, 96.3%; in the assay on OVCAR-5 ovarian it was 108%; with OVCAR-4 ovarian, 98.6%; in the assay with SK-OV-3 ovarian, 111%. Besides, the growth with IGROV1 ovarian was 110%; in the assay on OVCAR-3 ovarian it was 102%; with HS 578T breast, 96%; with NCI/ADR-RES ovarian, 100%.
Turning to `COc1cc(CC(=O)c2ccc(O)c(OC)c2)ccc1O`, the growth is 90.1% with SR leukemia; 97.9% in the assay with RPMI-8226 leukemia; 97.9% in the assay with OVCAR-8 ovarian; 97.9% in the assay with OVCAR-5 ovarian; 103% with OVCAR-4 ovarian; 99.7% with SK-OV-3 ovarian. Besides, the growth with IGROV1 ovarian is 111%; in the assay on OVCAR-3 ovarian it was 105%; in the assay on HS 578T breast, 98.5%; in the assay on NCI/ADR-RES ovarian it was 100%.
As to `c1ccc(-c2cn3c(ccc4ccccc43)n2)cc1`, the growth is 20.9% with SR leukemia; 62.5% with RPMI-8226 leukemia; 71.4% in the assay with OVCAR-8 ovarian; 77.2% in the assay on OVCAR-5 ovarian; 91.5% in the assay on OVCAR-4 ovarian; 77.1% with SK-OV-3 ovarian. The growth in the assay on IGROV1 ovarian was 49.3%; in the assay on OVCAR-3 ovarian, 56.3%; with HS 578T breast it was 67.8%; in the assay with NCI/ADR-RES ovarian it was 35.7%.
Take `COC(=O)N[C@H]1CCc2c(Cl)c(OC)c(OC)c(OC)c2-c2ccc(SC)c(=O)cc21`: the growth was 2.15% (active) with SR leukemia; -5.28% (active) in the assay with RPMI-8226 leukemia; 15.4% with OVCAR-8 ovarian; 38.5% in the assay on OVCAR-5 ovarian; 39.5% in the assay with OVCAR-4 ovarian; 40.3% in the assay with SK-OV-3 ovarian. The growth in the assay on IGROV1 ovarian is 9.16% (active); in the assay on OVCAR-3 ovarian, -46.2% (active); in the assay with HS 578T breast, 9.58% (active); in the assay on NCI/ADR-RES ovarian, 7.43% (active).
Consider `N/C(=N\C(N)=N\c1nc2ccccc2s1)c1cnccn1`, for which the growth was 0% (active) in the assay with SR leukemia; 13.3% with RPMI-8226 leukemia; 28.1% with OVCAR-8 ovarian; 60.1% in the assay with OVCAR-5 ovarian; 14.9% with OVCAR-4 ovarian; 12.9% in the assay on SK-OV-3 ovarian. Moreover, the growth with IGROV1 ovarian was -1.19% (active); in the assay with OVCAR-3 ovarian, 3.95% (active); in the assay on HS 578T breast, 49%; in the assay with NCI/ADR-RES ovarian it was 61.7%.
For the compound `O=C1Nc2cc(-c3ccc(NC(=O)C4CC4)cc3)ccc2/C1=C/c1ccc[nH]1`, the growth in the assay with SR leukemia was 44.8%; with RPMI-8226 leukemia, 93.6%; in the assay with OVCAR-8 ovarian it was 110%; in the assay with OVCAR-5 ovarian it was 98%; in the assay with OVCAR-4 ovarian it was 73.4%; with SK-OV-3 ovarian, 105%. In addition, the growth with IGROV1 ovarian was 99.2%; with OVCAR-3 ovarian, 110%; with HS 578T breast it was 110%; in the assay with NCI/ADR-RES ovarian, 106%.
Turning to `O=C1Nc2cc(-c3cccc(O)c3)ccc2/C1=C/c1ccc[nH]1`, the growth in the assay on SR leukemia is 4.14% (active); in the assay on RPMI-8226 leukemia, -15% (active); in the assay with OVCAR-8 ovarian it was 26.6%; with OVCAR-5 ovarian, 19.4%; in the assay on OVCAR-4 ovarian it was 25.4%; in the assay on SK-OV-3 ovarian, 3.46% (active). The growth in the assay with IGROV1 ovarian is 8.78% (active); in the assay on OVCAR-3 ovarian, -1.19% (active); with HS 578T breast, -4.18% (active); with NCI/ADR-RES ovarian it was 23.8%.
Regarding `CC(Sc1nc2ccccc2c(=O)n1CCc1ccc(S(N)(=O)=O)cc1)C(=O)Nc1ccc(Cl)cc1` (centres undefined), the growth in the assay with SR leukemia was 77.4%; with RPMI-8226 leukemia, 65.9%; in the assay with OVCAR-8 ovarian, 72.8%; with OVCAR-5 ovarian it was 85.7%; with OVCAR-4 ovarian it was 93.2%; with SK-OV-3 ovarian it was 125%. The growth in the assay on IGROV1 ovarian is 86.3%; with OVCAR-3 ovarian, 99.1%; with HS 578T breast, 86.5%; in the assay with NCI/ADR-RES ovarian, 77.3%.
On to `CCC(CC)NCC(C)(C)O`, for which the growth in the assay on SR leukemia was 93.4%; in the assay with RPMI-8226 leukemia, 107%; in the assay on OVCAR-8 ovarian, 99%; with OVCAR-5 ovarian, 108%; in the assay with OVCAR-4 ovarian, 105%; in the assay with SK-OV-3 ovarian it was 110%. In addition, the growth in the assay on IGROV1 ovarian was 98%; in the assay with OVCAR-3 ovarian, 119%; in the assay with HS 578T breast it was 107%; in the assay with NCI/ADR-RES ovarian, 106%.
`COC(=O)CNC(=O)[C@]12CCC(C)(C)C[C@H]1C1=CC[C@@H]3[C@@]4(C)Cc5c([nH]c6ccccc56)C(C)(C)[C@@H]4CC[C@@]3(C)[C@]1(C)CC2`: the growth with SR leukemia is 83.3%; with RPMI-8226 leukemia it was 77%; in the assay on OVCAR-8 ovarian, 85.2%; in the assay on OVCAR-5 ovarian it was 95.4%; in the assay with OVCAR-4 ovarian, 77%; in the assay with SK-OV-3 ovarian, 82.6%. Further, the growth in the assay with IGROV1 ovarian is 104%; in the assay on HS 578T breast, 87.5%; with NCI/ADR-RES ovarian it was 89.6%.
